Bioassay records as filed in PubChem BioAssay.
AmpC inh no detg: blocks E. coli AmpC beta-lactamase in detergent-free assay. P00811. AmpC nitrocefin hydrolysis, absorbance 480 nm, 0.0001% Triton. Potency, µM (top dose mostly 57.1 µM), most hits filed as inhibitors. 330,000 compounds, 0.52% hits. AID 485341; further: nearly all actives have a fitted effect of over 20% in size
Target sequence (P00811 whole entry, looked up): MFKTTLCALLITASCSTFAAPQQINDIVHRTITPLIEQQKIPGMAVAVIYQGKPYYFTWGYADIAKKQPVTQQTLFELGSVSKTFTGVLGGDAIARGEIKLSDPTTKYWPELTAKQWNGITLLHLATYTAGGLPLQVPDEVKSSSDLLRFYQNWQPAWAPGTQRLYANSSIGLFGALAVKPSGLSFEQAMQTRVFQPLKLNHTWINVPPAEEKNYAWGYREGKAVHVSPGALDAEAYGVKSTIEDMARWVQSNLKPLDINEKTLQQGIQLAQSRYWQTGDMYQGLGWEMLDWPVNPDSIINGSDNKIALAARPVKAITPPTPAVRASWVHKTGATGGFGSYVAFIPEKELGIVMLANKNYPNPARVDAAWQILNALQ
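AmpC (5.3 nM in the dispensed reagent) in 20 mM phosphate pH 7.0 with 0.01% (detergent screen) or 0.0001% Triton X-100 was preincubated with compounds for 15 min at room temperature. Nitrocefin was then added from an 800 uM solution, and hydrolysis was followed at 480 nm.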
Pf growth 96h: P. falciparum growth inhibition at 96 hours; P. falciparum luciferase reporter growth, 96 h; 320,000 compounds, 6.9% hits; AID 504834; Potency, µM (titrated, usually from 28.7 µM), usual class: inhibitors
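Cell-based qHTS: luciferase-tagged P. falciparum in erythrocytes (2% hematocrit, 0.05% parasitemia final) incubated with compounds for 96 hours, 37 C, 5% CO2; luciferase detection reagent then added and luminescence measured.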
Pf growth 48h: inhibits P. falciparum growth in the first generation, 48 h; Potency, µM (titrated, usually from 28.7 µM), most hits filed as inhibitors; 310,000 compounds, 5.9% hits; P. falciparum luciferase growth in erythrocytes, 48 h
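Luciferase-expressing P. falciparum in infected erythrocytes (2% hematocrit, 0.1% parasitemia final) in RPMI 1640/0.5% Albumax were exposed to compound for 48 hours at 37 C, 5% CO2; growth read as luminescence.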
SARS PLP yeast: blocks SARS-CoV papain-like protease in a yeast assay | Potency, µM (top dose mostly 32.9 µM), hits mostly activators | 330,000 compounds, 0.19% hits | S. cerevisiae expressing SARS-CoV PLpro, growth rescue; calls by dose curve; further: nearly all actives have a fitted effect of over 55% in size
Sm TGR inh: S. mansoni TGR enzyme inhibition | 360,000 compounds, 3% hits | Potency, µM (doses to about 114 µM), actives largely listed as inhibitors | purified TGR, DTNB reduction, TNB absorbance 405 nm | Q962Y6; further: nearly all actives have a fitted effect of over 60% in size
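First, TGR (20 nM dispensed) and NADPH were mixed with compound. Second, a 15 min room-temperature incubation followed. Third, further NADPH and then DTNB were added to start the reaction. Finally, TNB absorbance was monitored kinetically.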
AmpC detergent: AmpC beta-lactamase inhibition with detergent present | AID 485294 | P00811 | AmpC hydrolysis of nitrocefin, absorbance 480 nm, 0.01% Triton | 370,000 compounds, 0.041% hits | Potency, µM (highest dose often 114 µM), usual class: inhibitors; further: nearly all actives have a fitted effect of over 25% in size
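AmpC (5.3 nM in the dispensed reagent) in 20 mM phosphate pH 7.0 with 0.01% (detergent screen) or 0.0001% Triton X-100 was preincubated with compounds for 15 min at room temperature. Nitrocefin was then added from an 800 uM solution, and hydrolysis was followed at 480 nm.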
Of the large screens only hits and unclear results are named; the others gave an inactive call. An excerpt weighted towards active compounds, which were near 12% of everything screened. Unless noted, the call rests on the fitted dose curve; in most records, active means well fitted curve in the direction sought with a large enough effect; inconclusive means small, poorly fitted or top-dose-only effect, or another doubt; inactive means no such curve, though single readings can be large; an effect the other way counts as inactive or inconclusive.

Cc1cc(=O)oc2ccc(OCC(=O)N3CCC(C)CC3)cc12	Sm TGR inh 17.8µM, AmpC detergent inconclusive
Oc1ccc(COC2CCCC2)c2cccnc12	Pf growth 96h 8.28µM, Pf growth 48h 1.31µM, Sm TGR inh 17.8µM, AmpC detergent inconclusive
COc1cc2c(C(=O)N(C)c3ccc(F)cc3)cn(C)c(=O)c2cc1OC	Pf growth 96h inconclusive
O=S(=O)(c1ccc(Oc2ccc(S(=O)(=O)N3CCOCC3)cc2)cc1)N1CCOCC1	Pf growth 96h inconclusive
Cc1ccc(NC(=O)COC(=O)Cc2c[nH]c3ccccc23)cc1F	Sm TGR inh 50.1µM
CC(=O)NCCC(=O)Nc1sc2c(c1-c1nc3ccccc3[nH]1)CCCC2	Pf growth 96h inconclusive, Pf growth 48h inconclusive
COc1ccc2nc(C)cc(Nc3ccc(C)cc3)c2c1	Pf growth 48h inconclusive
COc1ccc(-n2nc(C(=O)NCC(=O)N3CC(C)CC(C)C3)c3ccccc3c2=O)cc1OC (stereo not drawn)	Pf growth 96h 1.65µM, Pf growth 48h 5.86µM
COc1ccccc1N(CC(=O)NC(C)(C)C)S(=O)(=O)c1cccs1	none
CN(C)CCNC(=O)CNC(=S)N(CCCN1CCOCC1)Cc1cccs1	none
CC(=O)NNC(=O)CCn1c2c(c3ccccc31)CCCC2	none
O=C(CSc1nc2ccccc2c(=O)n1-c1ccc(F)cc1)Nc1ccc2c(c1)CCC2	AmpC inh no detg inconclusive, Pf growth 96h 9.28µM, Pf growth 48h 9.28µM
Cc1ccc(C(=O)N2CCN(c3ccc(N4CCOCC4)nn3)CC2)cc1C	Pf growth 96h 5.22µM
Cc1ccc(N2C(=O)[C@@H]3[C@H](C2=O)C2c4ccccc4C=CN2[C@@H]3C(=O)c2ccco2)c(C)c1 (stereo partly drawn)	Pf growth 48h inconclusive, Sm TGR inh inconclusive
CC1(C)CC(=O)C2=C(C1)O[C@@]1(CCCCN3C(=O)c4ccccc4C3=O)Cc3cc(C#N)ccc3C2O1	Pf growth 48h 1.5µM, Sm TGR inh inconclusive
COc1cc(CCC(=O)N2CCN(c3ccc([N+](=O)[O-])cc3)CC2)cc(OC)c1OC	Pf growth 96h inconclusive, Pf growth 48h inconclusive
O=C(Nc1nc(-c2ccccn2)cs1)c1ccc2c(c1)OCCO2	Pf growth 96h inconclusive
O=C1c2ccccc2C(=O)N1CC(O)Cn1nnc2ccccc21 (stereo not drawn)	Pf growth 96h 9.28µM
COc1cccc(CN2CC(C(=O)NCC3CCOCC3)CCC2=O)c1 (stereo not drawn)	Pf growth 96h inconclusive
Cc1ccc(C)c(NC(=O)CSc2cn(CC(=O)N3CCCCC3)c3ccccc23)c1	none (no result: AmpC inh no detg, Pf growth 96h, Pf growth 48h, SARS PLP yeast)
O=C(NC1CCCCCCC1)c1ccccc1O	Pf growth 96h inconclusive, Pf growth 48h 11.7µM, AmpC detergent inconclusive
Cc1ccc(C(=O)NC(C(=O)OCc2cn3cc(Cl)ccc3n2)C(C)C)cc1 (stereo not drawn)	Pf growth 96h inconclusive, Pf growth 48h inconclusive
CS(=O)(=O)N1CCC(Oc2ccccc2C(=O)N2CCCCC2CO)CC1 (stereo not drawn)	Pf growth 96h inconclusive
COc1ccc(OC)c(S(=O)(=O)N2CCC(c3ccncc3)CC2)c1	none (no result: AmpC inh no detg, Pf growth 96h, Pf growth 48h, SARS PLP yeast)
OCC1(Cc2cccc(Cl)c2)CCCN(Cc2cnn(-c3ccccc3)c2)C1 (stereo not drawn)	Pf growth 48h 8.3µM
COc1cc2cc(CNc3ccc(C)cc3)c(=O)n(CC(=O)Nc3ccc(F)cc3F)c2cc1OC	Sm TGR inh inconclusive (no result: AmpC inh no detg, Pf growth 96h, Pf growth 48h, SARS PLP yeast)
Cc1ccc(CN2C(=O)c3ccccc3C2C(=O)NCc2cccnc2)cc1 (stereo not drawn)	Sm TGR inh inconclusive (no result: Pf growth 48h)
O=c1oc2ccccc2c2c1C1O[C@](c3ccsc3)(Cc3c1ccc1ccccc31)O2	AmpC inh no detg inconclusive, Pf growth 96h inconclusive, Sm TGR inh 8.9µM, AmpC detergent inconclusive
Cc1c(CCC(=O)O)c(=O)oc2cc3occ(C(C)(C)C)c3cc12	Pf growth 96h 1µM
Cc1ccc2c(c1)C(N1CCCC1=O)CC(c1ccco1)N2 (stereo not drawn)	Pf growth 96h inconclusive, Sm TGR inh 10µM, AmpC detergent inconclusive
Cc1ccc2oc(C(=O)Nc3c(C(=O)Nc4ccccc4)oc4ccccc34)cc(=O)c2c1	none (no result: AmpC inh no detg, Pf growth 96h, Pf growth 48h, SARS PLP yeast)
O=C(/C=C/c1cccc(F)c1)Nc1ccc(S(=O)(=O)Nc2ncccn2)cc1	AmpC inh no detg 11µM
COc1ccc(CCNC2CC(=O)N(CCc3ccccc3)C2=O)cc1 (stereo not drawn)	Sm TGR inh inconclusive (no result: Pf growth 96h)
O=S(=O)(/N=C(/Nc1cccc2ccccc12)c1ccc(F)cc1)c1ccccc1	none
COc1ccc2c(c1OC)c(=O)n1c3ccc(OC(C)C(=O)NCCCN4CCOCC4)cc3c3ccnc2c31 (stereo not drawn)	Pf growth 96h 4.1µM, Pf growth 48h 3.7µM, Sm TGR inh inconclusive
COCCN(CC(=O)Nc1cccc(C)c1C)C(=O)c1cc2c(s1)CCC2	Pf growth 96h inconclusive, Pf growth 48h inconclusive, AmpC detergent inconclusive
CN1CCN(S(=O)(=O)c2cccc(C(=O)Nc3sc4c(c3-c3nc5ccccc5[nH]3)CCCC4)c2)CC1	Pf growth 96h 3.29µM, Pf growth 48h 2.94µM
CC(C)OCCCN1C=C2C(=O)C(C)(OC(=O)CCc3ccccc3)C(=O)C=C2C=C1c1ccc(C#N)cc1 (stereo not drawn)	Pf growth 96h inconclusive, Pf growth 48h 10µM
CCN1CCCC1CNC(=O)CN1C(=O)COc2ccc(C)cc21 (stereo not drawn)	AmpC inh no detg 25µM
O=C(/C=C/c1ccc(Cl)cc1)NC(=S)Nc1ccc(C(=O)O)cc1	Sm TGR inh 10µM (no result: Pf growth 48h)
CC(=O)Nc1cccc2c1C(=O)N(c1ccc(OC(C)=O)cc1)C2=O	Pf growth 96h 2.62µM (no result: Sm TGR inh)
CCOc1ccccc1/C=C/c1onc(C)c1S(=O)(=O)N1CCC(C(=O)NC(C)(C)C)CC1	Pf growth 48h 15µM
c1cncc(-c2nc(NCc3cccs3)c3ccccc3n2)c1	Pf growth 96h 13µM, Pf growth 48h inconclusive, Sm TGR inh inconclusive, AmpC detergent inconclusive
Clc1ccc(N2N=C(c3cccs3)CC2c2ccco2)cc1 (stereo not drawn)	Pf growth 96h 2.62µM
CC1CCCN(S(=O)(=O)c2cc(C(=O)NCc3ccccc3Cl)n(C)c2)C1 (stereo not drawn)	none (no result: AmpC inh no detg, Pf growth 96h, Pf growth 48h, SARS PLP yeast)
COc1ccc(-c2noc(C3CC(=O)N(c4ccc(C)c(F)c4)C3)n2)c(OC)c1 (stereo not drawn)	none (no result: AmpC inh no detg, Pf growth 96h, Pf growth 48h, SARS PLP yeast)
COc1ccc(OC)c(CCNC(=O)c2cc3c(=O)oc4ccc(C)cc4c3s2)c1	none (no result: AmpC inh no detg, Pf growth 96h, Pf growth 48h, SARS PLP yeast)
Cc1cccc(CS(=O)(=O)c2ncc(Cl)c(C(=O)NCc3ccc4c(c3)OCO4)n2)c1	Sm TGR inh 6.3µM, AmpC detergent inconclusive
CCc1ccccc1NC(=O)CN1C(=O)CCn2nc(-c3cccn3C)cc21	none (no result: AmpC inh no detg, Pf growth 96h, Pf growth 48h, SARS PLP yeast)
CCn1c(=S)[nH]c2sc3c(c2c1=O)CCCC3	Pf growth 48h inconclusive
